This note sets out measurements from PubChem BioAssay AID1259240 (Keith Lab, Institute of Cancer Science, University of …, 2017).

SMILES strings stand for the structures. Active and inactive are the calls of the source. Rule as the data show it: active = fold change mostly below about -2 (no sharp cut-off); inactive = mostly above about -1.8.

This experiment can be described thus: TERT promoter activity modulators, primary screen, cell-based, luciferase reporter, human (AID 1259240). To be noted: A2780 TERT promoter luciferase reporter, 16 h; at 20 µM, fold versus average of vehicle-only wells. For orientation: Reporter assays use an easily measured gene product as a stand-in for the process of interest.
With `O=C(OCCCN=C1NS(=O)(=O)c2ccccc21)c1cccs1`, the result was active.

As to `Cc1ccc(N2C(=O)c3n[nH]c(C)c3C2c2cccs2)cc1` (stereo unspecified), the fold change was 1.21 (inactive).

Take `CCN1CCN(C(=O)CSc2nc(-c3ccco3)cc(C(F)(F)F)n2)CC1`: the fold change is -1.46 (inactive).

For `O=C(NCCCN1CCCCC1)C1CCC(CNS(=O)(=O)c2cccc3nsnc23)CC1` (stereo unspecified), the fold change is -1.15 (inactive).

Consider `CCOC(=O)C(Sc1nnc(-c2c[nH]c3ccccc23)n1C)C(=O)OCC`, for which the call was inactive.

As to `CCCN(CCC)C(=O)Cn1c(=O)oc2cc(S(=O)(=O)N3CC(C)CC(C)C3)ccc21` (stereo unspecified), the fold change is 1.03 (inactive).

As to `O=C(O)CSc1nc(-c2cccs2)cc(C(F)(F)F)n1`, the fold change is -1.48 (inactive).

Turning to `O=C(O)COc1ccc(/C=C2/NC(=O)N(c3ccccc3)C2=O)cc1`, the fold change was -1.53 (inactive).

For the molecule `Cc1c(C(=O)N2CC(C)CC(C)C2)sc2ncn(CC(=O)N3CCC(C)CC3)c(=O)c12` (stereo unspecified), the fold change was -1.37 (inactive).

Consider `COc1ccccc1C(=O)[C@H]1C(=O)N[C@@]2(C)C[C@@H]1c1cccc(OC)c1O2`, for which the fold change is -1.16 (inactive).

For `Cc1ccc(N2C(=O)c3n[nH]c(C)c3C2c2ccccc2F)cc1` (stereo unspecified), the fold change is 1.63 (inactive).

`CC(C)(C)c1ccc(OCc2nc(-c3ccncc3)no2)c(Br)c1`: the fold change was -1.23 (inactive).

On to `CCOC(=O)C1CCN(c2c(NCCN(C)C)c(=O)c2=O)CC1`, for which the fold change is 1.32 (inactive).

Turning to `CCSc1nc2ccccc2n1S(=O)(=O)c1ccccc1`, the fold change was -2.48 (active).

With `CN(C)c1ccc(/C=c2\sc3nc(-c4ccco4)nn3c2=O)cc1`, the fold change is 1.37 (inactive).

With `CCN1CCN(S(=O)(=O)c2ccc3[nH]c(=O)oc3c2)CC1`, the fold change was 1.02 (inactive).
